Values without a mark were called inactive.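 The calls were made as follows, unless noted: active = dose-dependent loss of cell ATP signal giving a full or clear fitted curve, ranked by lower potency value; inconclusive = weak partial curve or response only at the top dose; inactive = no loss of viability signal.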 Results filed as inconclusive are left out.
How the values were obtained:
[1] = target: Lysosomal acid glucosylceramidase (Homo sapiens) (UniProt P04062); assay: Glucocerebrosidase-p2 (AID 348; in the data active = potency below about 10 µM); conditions: purified GBA, blue fluorogenic substrate, 40 min
Outline: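 Normal human glucocerebrosidase (0.2 nM) with blue fluorogenic substrate (80 uM final) in citrate/phosphate pH 5.9 with 10mM sodium taurocholate, 0.01% tween-20; 40 min RT, NaOH/glycine stop; fluorescence Ex 365/Em 440; AC50 from a titration from 0.6 nM upwards.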

[2] = Cell Viability - Jurkat (AID 426); conditions: qHTS;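 also: cells exposed to compound for 40 hours at 37 °C before ATP read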
Outline: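 Cells of the human T-cell leukemia line Jurkat (E6-1) are seeded at 5000 per well, treated with compound across a concentration range for 40 hours at 37 °C, then lysed with CellTiter-Glo; luminescence reports ATP.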
Potency is read from the fitted curve at half-maximal effect.

Lysosomal acid glucosylceramidase (Homo sapiens), sequence (P04062 whole entry, looked up): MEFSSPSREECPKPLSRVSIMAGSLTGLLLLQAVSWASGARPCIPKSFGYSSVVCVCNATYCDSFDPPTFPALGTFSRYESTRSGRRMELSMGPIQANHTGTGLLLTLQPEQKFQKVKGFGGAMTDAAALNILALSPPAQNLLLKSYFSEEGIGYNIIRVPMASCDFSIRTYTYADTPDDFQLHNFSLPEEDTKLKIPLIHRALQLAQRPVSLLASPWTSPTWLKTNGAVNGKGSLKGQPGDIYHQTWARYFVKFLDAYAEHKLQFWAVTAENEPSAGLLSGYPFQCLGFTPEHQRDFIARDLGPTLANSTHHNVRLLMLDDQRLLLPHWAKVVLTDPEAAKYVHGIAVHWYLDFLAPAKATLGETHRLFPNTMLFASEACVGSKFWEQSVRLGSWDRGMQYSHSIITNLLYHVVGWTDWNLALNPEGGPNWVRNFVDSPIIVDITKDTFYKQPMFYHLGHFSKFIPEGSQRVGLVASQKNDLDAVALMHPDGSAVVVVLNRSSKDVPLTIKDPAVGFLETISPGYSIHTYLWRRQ

## Cc1ccccc1CN1C2=NCCN2C(=O)C2=C1CCN(Cc1ccccc1)C2
[1]
  Potency: > 11.4 µM

## CC(=O)O[C@@H]1CC(C)=C2[C@H]1[C@H](C)CC[C@H]2/C=C(\C)C(=O)O
[2]
  Potency: > 92 µM

## Cc1ccc(N)cc1O
[2]
  Potency: > 92 µM

Source: PubChem BioAssay (NCATS)
